In ChEMBL document CHEMBL4513135, “CO-ADD screening of IQOG CSIS (Spain) compounds” one finds Inhibition data, which are given here for 40 compounds.

Measured potencies and affinities stand elsewhere.

The first assay relates to Candida albicans. As to conditions: 32 ug/mL.
With `CCOc1nc(N)c(C#N)c(-c2ccccc2)c1C#N`, the Inhibition came to 1.61%.

For the compound `C#CCN1CCc2nc3nc(N4CCCC4)c(C#N)cc3c(N)c2C1`, the Inhibition was found to be 1.92%.

`O=C(N/N=C/c1c[nH]c2ccccc12)c1ccco1`: the Inhibition turned out to be 1.93%.

`CC(=O)Oc1ccc(C=C2N=C(c3ccccc3)OC2=O)cc1`: the Inhibition was -0.21%.

For the compound `CC(C)CC(C)NNC(=O)c1cc2ccccc2[nH]1` (stereo not given), the Inhibition was -0.37%.

For the compound `COc1ccc2cc(C3C4=C(CC(C)(C)CC4=O)Oc4nc5c(c(N)c43)CCCCC5)c(Cl)nc2c1` (stereo not given), the Inhibition worked out at 23%.

For the compound `N#Cc1c(N)nc(N2CCOCC2)c(C#N)c1-c1ccccc1`, the Inhibition was 1.23%.

Regarding `CC#CCN(Cc1ccccc1)c1nc(N)c(C#N)cc1C#N`, the Inhibition was 3.48%.

As for `CC1=N/C(=C(\C)c2ccccc2)C(=O)O1`, the Inhibition turned out to be 0.7%.

Turning to `COc1cccc(C2C(C#N)=C(N)Oc3ccc4ccccc4c32)c1` (stereo not given), the Inhibition was 1.77%.

As for `COc1ccc(C2c3ccc4ccccc4c3OC(=NBr)C2(Br)C#N)cc1` (stereo not given), the Inhibition is 2.22%.

For the compound `ClCCC1CCN(Cc2ccccc2)CC1`, the Inhibition was 6.52%.

For the compound `CCCC(C)NNC(=O)Cc1c[nH]c2ccccc12` (stereo not given), the Inhibition is 0.38%.

As to `COC(=O)C1CCN(Cc2ccccc2)CC1`, the Inhibition was determined as 4.82%.

For `CCOC(=O)c1c(C)nc(NC2CCN(Cc3ccccc3)CC2)c(C#N)c1-c1ccccc1`, the Inhibition is 3.26%.

`O=C1OC(c2ccc([N+](=O)[O-])cc2)=NC1=Cc1ccccc1`: the Inhibition is 1.83%.

For the compound `COc1ccc2cc(C=O)c(Cl)nc2c1`, the Inhibition was 6.08%.

Take `COc1ccc(CNNC(=O)c2cc3ccccc3[nH]2)cc1`: the Inhibition turned out to be 0.44%.

Turning to `C#CCN(C)Cc1cc2cc(OCOc3ccc4c(c3)cc(CN(C)CC#C)n4C)ccc2n1C`, the Inhibition was -0.1%.

For `COc1cccc(C=C2N=C(c3ccccc3)OC2=O)c1OC(C)=O`, the Inhibition was -1.1%.

As to `C#CCNc1ccc(Cl)nn1`, the Inhibition was 3.36%.

For `C#CCN(C)Cc1cc2cc(OCCCCC3CCN(Cc4ccccc4)CC3)ccc2n1C`, the Inhibition worked out at 2.73%.

As for `COc1ccc(C2c3c(nc4c(c3N)CCCC4)Oc3ccc4ccccc4c32)cc1OC` (stereo not given), the Inhibition was 2.65%.

Take `N#Cc1c(N)nc(N)c(C#N)c1-c1ccccc1`: the Inhibition was 1.47%.

As for `CC1Cc2c(nc3c(c2N)CCCC3)NC1=O` (stereo not given), the Inhibition worked out at 1.73%.

With `CN(C)c1ccc(C(=NNC(=O)c2cc3ccccc3[nH]2)c2ccc(N(C)C)cc2)cc1`, the Inhibition was -0.9%.

For `Cn1ccnc1C1c2ccc3ccccc3c2Oc2nc3c(c(N)c21)CCCCC3` (stereo not given), the Inhibition came to 1.99%.

`CCOC(=O)c1c(C)[nH]c(=O)c(C#N)c1-c1ccccc1`: the Inhibition was 2.08%.

Turning to `N#Cc1cc2c(N)c3c(nc2nc1Cl)CCCC3`, the Inhibition amounted to 2.63%.

On to `N#Cc1ccc(Br)cc1N`, for which the Inhibition is 18%.

Turning to `COc1[nH]c(=O)ccc1C#N`, the Inhibition is 7.91%.

For `C#CCNC.O=C(O)C(=O)O`, the Inhibition came to 4.18%.

Regarding `O=C1OC(c2ccccc2)=NC12CC2c1ccc([N+](=O)[O-])cc1` (stereo not given), the Inhibition came to 1.56%.

For the compound `C#CCN(C)Cc1cc2cc(OCCCCC3CCN(Cc4ccccc4)CC3)ccc2n1C.Cl`, the Inhibition worked out at 2.11%.

For the compound `N#Cc1c(-c2ccccc2)c2ccc3ccccc3c2oc1=O`, the Inhibition came out at 3.25%.

Consider `O=C1OC(c2ccccc2)=NC1=Cc1ccccc1Cl`, for which the Inhibition came out at 1.66%.

With `C#CCN1CCc2nc3nc(NC4CCN(Cc5ccccc5)CC4)c(C#N)cc3c(N)c2C1`, the Inhibition was 5.66%.

On to `COc1ccc(-c2cc(-c3cc4ccccc4nc3Cl)cc(=O)[nH]2)cc1`, for which the Inhibition is -0.7%.

Consider `CCC(CC)NNC(=O)c1cc2ccccc2n1C`, for which the Inhibition worked out at 5.89%.

`CC(=O)Oc1ccc(C=C2N=C(C)OC2=O)cc1`: the Inhibition is -1%.

A further assay deals with Cryptococcus neoformans. As to conditions: Concentration 32 ug.mL-1; ASSAY_TEST Inhibition of Fungal Growth; detection method Resazurin; Absorption (OD600-OD570); plate type 384well; NBS; CORNING #3640. Background: Resazurin is reduced to fluorescent resorufin, in cell work by metabolically active cells.
Turning to `CCOc1nc(N)c(C#N)c(-c2ccccc2)c1C#N`, the Inhibition is -46.51%.

Take `C#CCN1CCc2nc3nc(N4CCCC4)c(C#N)cc3c(N)c2C1`: the Inhibition is listed as -92.31%.

On to `O=C(N/N=C/c1c[nH]c2ccccc12)c1ccco1`, for which the Inhibition is on record as -1.51%.

For the compound `CC(=O)Oc1ccc(C=C2N=C(c3ccccc3)OC2=O)cc1`, the Inhibition is -12.33%.

On to `CC(C)CC(C)NNC(=O)c1cc2ccccc2[nH]1` (stereo not given), for which the Inhibition is -6.14%.

With `COc1ccc2cc(C3C4=C(CC(C)(C)CC4=O)Oc4nc5c(c(N)c43)CCCCC5)c(Cl)nc2c1` (stereo not given), the Inhibition is -4.18%.

Turning to `N#Cc1c(N)nc(N2CCOCC2)c(C#N)c1-c1ccccc1`, the Inhibition is reported as -3.16%.

In the case of `CC#CCN(Cc1ccccc1)c1nc(N)c(C#N)cc1C#N`, the Inhibition is listed as -21.6%.

Regarding `CC1=N/C(=C(\C)c2ccccc2)C(=O)O1`, the Inhibition is on record as -3.17%.

For `COc1cccc(C2C(C#N)=C(N)Oc3ccc4ccccc4c32)c1` (stereo not given), the Inhibition is -37.42%.

`COc1ccc(C2c3ccc4ccccc4c3OC(=NBr)C2(Br)C#N)cc1` (stereo not given): the Inhibition was -24.77%.

For `ClCCC1CCN(Cc2ccccc2)CC1`, the Inhibition is on record as -7.64%.

With `CCCC(C)NNC(=O)Cc1c[nH]c2ccccc12` (stereo not given), the Inhibition stood at 5.38%.

Turning to `COC(=O)C1CCN(Cc2ccccc2)CC1`, the Inhibition is on record as -2.37%.

Regarding `CCOC(=O)c1c(C)nc(NC2CCN(Cc3ccccc3)CC2)c(C#N)c1-c1ccccc1`, the Inhibition is -46.25%.

For the compound `O=C1OC(c2ccc([N+](=O)[O-])cc2)=NC1=Cc1ccccc1`, the Inhibition is -5.52%.

For the compound `COc1ccc2cc(C=O)c(Cl)nc2c1`, the Inhibition is given as 26.83%.

Take `COc1ccc(CNNC(=O)c2cc3ccccc3[nH]2)cc1`: the Inhibition was -2.55%.

As to `C#CCN(C)Cc1cc2cc(OCOc3ccc4c(c3)cc(CN(C)CC#C)n4C)ccc2n1C`, the Inhibition is on record as -41.21%.

For `COc1cccc(C=C2N=C(c3ccccc3)OC2=O)c1OC(C)=O`, the Inhibition is -5.03%.

In the case of `C#CCNc1ccc(Cl)nn1`, the Inhibition was -43.23%.

Take `C#CCN(C)Cc1cc2cc(OCCCCC3CCN(Cc4ccccc4)CC3)ccc2n1C`: the Inhibition is on record as -48.77%.

Turning to `COc1ccc(C2c3c(nc4c(c3N)CCCC4)Oc3ccc4ccccc4c32)cc1OC` (stereo not given), the Inhibition is 0.83%.

Regarding `N#Cc1c(N)nc(N)c(C#N)c1-c1ccccc1`, the Inhibition is -29.88%.

For the compound `CC1Cc2c(nc3c(c2N)CCCC3)NC1=O` (stereo not given), the Inhibition is -61.31%.

On to `CN(C)c1ccc(C(=NNC(=O)c2cc3ccccc3[nH]2)c2ccc(N(C)C)cc2)cc1`, for which the Inhibition was -8.51%.

Take `Cn1ccnc1C1c2ccc3ccccc3c2Oc2nc3c(c(N)c21)CCCCC3` (stereo not given): the Inhibition is -67.84%.

With `CCOC(=O)c1c(C)[nH]c(=O)c(C#N)c1-c1ccccc1`, the Inhibition is reported as -38.24%.

Take `N#Cc1cc2c(N)c3c(nc2nc1Cl)CCCC3`: the Inhibition is given as -42.44%.

As to `N#Cc1ccc(Br)cc1N`, the Inhibition is given as -4.02%.

As to `COc1[nH]c(=O)ccc1C#N`, the Inhibition is -56.43%.

In the case of `C#CCNC.O=C(O)C(=O)O`, the Inhibition is recorded as -8.52%.

Turning to `O=C1OC(c2ccccc2)=NC12CC2c1ccc([N+](=O)[O-])cc1` (stereo not given), the Inhibition was -2.27%.

With `C#CCN(C)Cc1cc2cc(OCCCCC3CCN(Cc4ccccc4)CC3)ccc2n1C.Cl`, the Inhibition is on record as -16.02%.

Turning to `N#Cc1c(-c2ccccc2)c2ccc3ccccc3c2oc1=O`, the Inhibition was -60.47%.

For `O=C1OC(c2ccccc2)=NC1=Cc1ccccc1Cl`, the Inhibition is on record as -1.51%.

For the compound `C#CCN1CCc2nc3nc(NC4CCN(Cc5ccccc5)CC4)c(C#N)cc3c(N)c2C1`, the Inhibition is on record as -17.48%.

For the compound `COc1ccc(-c2cc(-c3cc4ccccc4nc3Cl)cc(=O)[nH]2)cc1`, the Inhibition is reported as -53.36%.

As to `CCC(CC)NNC(=O)c1cc2ccccc2n1C`, the Inhibition is listed as -1.5%.

For `CC(=O)Oc1ccc(C=C2N=C(C)OC2=O)cc1`, the Inhibition is -2.97%.

Broadly, the Inhibition is the relative decrease from the control value, in per cent.
